# Test results taken from article PMC11062922 (Nature Chemical Biology, 2023).
# Where two headings read alike, the source gives them in different places.
# Assays:
# Set-up in all cases: species or system human, MV4-11 + K-562 + COLO205 + SK-N-BE2 + OVCAR-8
# EPHB6 = details: read-out: apparent Kd, n = 1
# JAK2 = details: read-out: apparent Kd, n = 1
# MAP2K5 = details: read-out: apparent Kd, n = 1
# AURKB = details: read-out: apparent Kd; compound concentrations:100 nM and 1000 nM (sheet 'Samples'); n = 1
# BMPR1B = details: read-out: apparent Kd, n = 1
# ZAK = details: read-out: apparent Kd; compound concentrations:100 nM and 1000 nM (sheet 'Samples'); n = 1
# AKT2 = details: read-out: apparent Kd, n = 1
# DJA1 = test system: T1, DJA1; details: read-out: apparent Kd, n = 1
# T1 construct: gene DNAJA1
# CDK17 = details: read-out: apparent Kd, n = 1
# MAPK9 = details: read-out: apparent Kd, n = 1
# FN3KRP = details: read-out: apparent Kd, n = 1
# FLT4 = details: read-out: apparent Kd, n = 1
# NLK = details: read-out: apparent Kd, n = 1
# MAPKAPK2 = details: read-out: apparent Kd, n = 1
# EPHB1 = details: read-out: apparent Kd; compound concentrations:100 nM and 1000 nM (sheet 'Samples'); n = 1
# PRKD3 = details: read-out: apparent Kd; compound concentrations: 100 nM and 1000 nM (sheet 'Samples'), CATDS: 2.77377290368628E-2; n = 1
# [1] = compound concentrations:100 nM and 1000 nM (sheet 'Samples')
structure (smiles),measurement,setting,value
Cc1cc(O)cc(C)c1/C=C/c1cncc(-c2nn[nH]n2)c1.Cl [GW441806A],potency estimated from few doses,"EPHB6; compound concentrations: 100 nM and 1000 nM (sheet 'Samples'), CATDS: 4.3077369875392603E-2",1670 nM
same,potency estimated from few doses,"JAK2; compound concentrations: 100 nM and 1000 nM (sheet 'Samples'), CATDS: 7.0798034106367105E-2",387 nM
same,potency estimated from few doses,"MAP2K5; compound concentrations: 100 nM and 1000 nM (sheet 'Samples'), CATDS: 4.6114067598033499E-2",1310 nM
CN1CCN(Cc2cccc(-c3ccc4c(Nc5ccc(Oc6ccccc6)cc5)ccnc4c3)c2)CC1 [GW578342X],potency estimated from few doses,"MAP2K5; compound concentrations: 100 nM and 1000 nM (sheet 'Samples'), CATDS: 0.10104411833730501",640 nM
Cn1cc(-c2cnc(N)c3c(-c4ccc5c(c4)CCN5C(=O)Cc4ccccc4)csc23)cn1 [GSK2593074A],potency estimated from few doses,AURKB,692 nM
same,potency estimated from few doses,EPHB6; [1],151 nM
same,potency estimated from few doses,MAP2K5; [1],979 nM
COc1cccc(-c2c[nH]c3c(N/N=C/c4ccncc4)ncnc23)c1 [GW814408X],potency estimated from few doses,BMPR1B; [1],612 nM
same,potency estimated from few doses,ZAK,1540 nM
CS(=O)(=O)c1ccc(-c2nc3n(c2-c2ccncc2)CCC3)cc1 [SKF-105942],potency estimated from few doses,"AKT2; compound concentrations: 100 nM and 1000 nM (sheet 'Samples'), CATDS: 0.110414115877762",2470 nM
same,potency estimated from few doses,"DJA1; compound concentrations: 100 nM and 1000 nM (sheet 'Samples'), CATDS: 0.12627731400414099",1700 nM
Clc1ccc(-c2nn3ncccc3c2-c2ccnc(Nc3ccccc3)n2)cc1 [GW829055X],potency estimated from few doses,"AKT2; compound concentrations: 100 nM and 1000 nM (sheet 'Samples'), CATDS: 4.03721310315426E-2",1150 nM
same,potency estimated from few doses,"BMPR1B; compound concentrations: 100 nM and 1000 nM (sheet 'Samples'), CATDS: 9.3434375492385105E-2",264 nM
same,potency estimated from few doses,"CDK17; compound concentrations: 100 nM and 1000 nM (sheet 'Samples'), CATDS: 3.0637739748937999E-2",2340 nM
same,potency estimated from few doses,"DJA1; compound concentrations: 100 nM and 1000 nM (sheet 'Samples'), CATDS: 4.1892877755586803E-2",1060 nM
Fc1cccc(COc2ccc(Nc3ncncc3C#Cc3ccccc3)cc2Cl)c1 [GW651576X],potency estimated from few doses,"CDK17; compound concentrations: 100 nM and 1000 nM (sheet 'Samples'), CATDS: 4.4959210496165199E-2",2290 nM
same,potency estimated from few doses,"DJA1; compound concentrations: 100 nM and 1000 nM (sheet 'Samples'), CATDS: 6.6379654075199995E-2",1040 nM
Cc1ccc(NC(=O)Nc2ccccc2)cc1-c1ccc(C(=O)Nc2ccncc2)cc1 [GSK1398471A],potency estimated from few doses,"MAP2K5; compound concentrations: 100 nM and 1000 nM (sheet 'Samples'), CATDS: 9.4548103744077197E-2",2350 nM
COc1cc(N2CCN(C(C)C)CC2)ccc1Nc1nc(Nc2cccc(F)c2C(=O)O)c2cc[nH]c2n1 [GSK1819799A],potency estimated from few doses,"AKT2; compound concentrations: 100 nM and 1000 nM (sheet 'Samples'), CATDS: 4.3054850332127297E-2",1950 nM
same,potency estimated from few doses,"CDK17; compound concentrations: 100 nM and 1000 nM (sheet 'Samples'), CATDS: 4.1653075396407099E-2",2170 nM
same,potency estimated from few doses,"DJA1; compound concentrations: 100 nM and 1000 nM (sheet 'Samples'), CATDS: 4.1353934999492699E-2",2220 nM
same,potency estimated from few doses,"MAPK9; compound concentrations: 100 nM and 1000 nM (sheet 'Samples'), CATDS: 0.24378772023950801",74.5 nM
Cl.Fc1cccc(COc2ccc(Nc3ncnc4cc(-c5ccc[nH]5)sc34)cc2Cl)c1 [GW693881A],potency estimated from few doses,"FN3KRP; compound concentrations: 100 nM and 1000 nM (sheet 'Samples'), CATDS: 0.20216809637719099",791 nM
Cc1ccc(CC(=O)N2CCc3cc(-c4cn(C)c5ncnc(N)c45)ccc32)cc1 [GSK2634758A],potency estimated from few doses,"DJA1; compound concentrations: 100 nM and 1000 nM (sheet 'Samples'), CATDS: 0.16738098836047199",1400 nM
same,potency estimated from few doses,"FN3KRP; compound concentrations: 100 nM and 1000 nM (sheet 'Samples'), CATDS: 0.17784341210851801",1240 nM
Cn1cc(C2=C(c3cccc([N+](=O)[O-])c3)C(=O)NC2=O)c2ccccc21 [RO0317474-000],potency estimated from few doses,"FN3KRP; compound concentrations: 100 nM and 1000 nM (sheet 'Samples'), CATDS: 0.16649901321048899",1070 nM
CC(=O)Nc1ccc2c(C3=C(c4cn(C)c5ccccc45)C(=O)NC3=O)cn(C)c2c1 [RO0317596-000],potency estimated from few doses,"FN3KRP; compound concentrations: 100 nM and 1000 nM (sheet 'Samples'), CATDS: 0.121909442798699",1250 nM
Cc1ccc(NC(=O)c2ccc(Cl)cc2)cc1-c1ccc(C(=O)Nc2ccncc2)cc1 [GSK1398467A],potency estimated from few doses,"FN3KRP; compound concentrations: 100 nM and 1000 nM (sheet 'Samples'), CATDS: 0.20437737337719999",1180 nM
COc1ccc(S(=O)(=O)NC2CCN(c3cc(C)nc(Nc4cccc(C#N)c4)n3)CC2)cc1.O=C(O)C(F)(F)F [GSK1653539A],potency estimated from few doses,"FN3KRP; compound concentrations: 100 nM and 1000 nM (sheet 'Samples'), CATDS: 0.40384988174316899",910 nM
Cc1ccc(C(=O)NC2CC2)cc1-c1ccc2[nH]ncc2c1 [GW820759X],potency estimated from few doses,"FN3KRP; compound concentrations: 100 nM and 1000 nM (sheet 'Samples'), CATDS: 0.34838904093032003",1060 nM
Cn1cc(C2=C(c3cn(CCCCCO)c4ccccc34)C(=O)NC2=O)c2ccccc21 [RO0318053-000],potency estimated from few doses,"FN3KRP; compound concentrations: 100 nM and 1000 nM (sheet 'Samples'), CATDS: 0.23703756302713999",69.9 nM
COc1cccc(C2=C(c3cn(C)c4c(C)cccc34)C(=O)NC2=O)c1 [RO3301012-000],potency estimated from few doses,"FN3KRP; compound concentrations: 100 nM and 1000 nM (sheet 'Samples'), CATDS: 0.113294190935364",1300 nM
COc1ccc(C2=C(c3cn(C)c4ccccc34)C(=O)NC2=O)cc1OC [RO3206363-000],potency estimated from few doses,"AKT2; compound concentrations: 100 nM and 1000 nM (sheet 'Samples'), CATDS: 8.3129465265060903E-2",149 nM
same,potency estimated from few doses,"DJA1; compound concentrations: 100 nM and 1000 nM (sheet 'Samples'), CATDS: 3.2513241063347201E-2",1710 nM
same,potency estimated from few doses,"FLT4; compound concentrations: 100 nM and 1000 nM (sheet 'Samples'), CATDS: 3.2229986541726797E-2",1770 nM
same,potency estimated from few doses,"MAPK9; compound concentrations: 100 nM and 1000 nM (sheet 'Samples'), CATDS: 8.8329407260920895E-2",133 nM
COc1ccc(-c2nn3ncccc3c2-c2ccnc(Nc3ccc4c(c3)OCCO4)n2)cc1 [GW827106X],potency estimated from few doses,"MAPK9; compound concentrations: 100 nM and 1000 nM (sheet 'Samples'), CATDS: 4.4079434043462103E-2",2070 nM
same,potency estimated from few doses,"NLK; compound concentrations: 100 nM and 1000 nM (sheet 'Samples'), CATDS: 4.4703419918465902E-2",1990 nM
Cn1cc(C2=C(c3ccccc3[N+](=O)[O-])C(=O)NC2=O)c2ccccc21 [RO0317753-000],potency estimated from few doses,"FN3KRP; compound concentrations: 100 nM and 1000 nM (sheet 'Samples'), CATDS: 8.17359273490917E-2",1130 nM
Fc1ccc(-c2ncn(C3CCNCC3)c2-c2ccnc(Oc3ccc4c(c3)OCO4)n2)cc1 [SB-250715],potency estimated from few doses,AKT2; [1],1360 nM
same,potency estimated from few doses,MAPK9; [1],1260 nM
same,potency estimated from few doses,MAPKAPK2; [1],4.25 nM
Cc1ccc(-n2nc(C(C)(C)C)cc2NC(=O)Nc2ccc(OCCN3CCOCC3)cc2)cc1 [BIRB0876BS],potency estimated from few doses,JAK2; [1],748 nM
NC(=O)c1cccnc1COc1cc(-c2ccc(N3CCOCC3)nc2)cc2ncccc12 [BI01125081],potency estimated from few doses,DJA1; [1],1430 nM
same,potency estimated from few doses,EPHB1,738 nM
COc1cc(F)c(F)c(F)c1C(=O)c1cnc(NC2CCN(S(C)(=O)=O)CC2)nc1N [RO4600703-000],potency estimated from few doses,CDK17; [1],77.3 nM
same,potency estimated from few doses,FN3KRP; [1],549 nM
Nc1c(C(=O)c2ccccc2)cnn1-c1ccc(F)cc1 [RO1151246-000],potency estimated from few doses,AKT2; [1],1800 nM
same,potency estimated from few doses,MAPKAPK2; [1],665 nM
Cl.Oc1ccc2ncnc(Nc3ccc(OCc4ccccc4)cc3)c2c1 [GI262866A],potency estimated from few doses,FN3KRP; [1],762 nM
COc1ccccc1C(=O)c1cnc(NC2CCN(S(C)(=O)=O)CC2)nc1N [RO4514610-000],potency estimated from few doses,CDK17; [1],732 nM
CCS(=O)(=O)c1ccc(OC)c(Nc2ncc(-c3cccc(F)c3)o2)c1 [GW621970X_KCGS],potency estimated from few doses,FLT4; [1],574 nM
NC(=O)c1sc(-n2cnc3ccc(C(F)(F)F)cc32)cc1OCc1ccccc1Br [GW853606X],potency estimated from few doses,JAK2; [1],419 nM
COc1ccc(C2=C(Nc3cccc(O)c3)C(=O)NC2=O)cc1 [SB-390766],potency estimated from few doses,NLK; [1],2210 nM
Nc1nccc(-c2c(-c3ccc(F)cc3)ncn2C2CCC(O)CC2)n1 (stereo not shown) [SB-223133],potency estimated from few doses,"MAPK9; compound concentrations: 100 nM and 1000 nM (sheet 'Samples'), CATDS: 5.3906209351099597E-2",85.6 nM
same,potency estimated from few doses,"MAPKAPK2; compound concentrations: 100 nM and 1000 nM (sheet 'Samples'), CATDS: 8.8407398731798204E-2",25.8 nM
same,potency estimated from few doses,"NLK; compound concentrations: 100 nM and 1000 nM (sheet 'Samples'), CATDS: 4.6610928560784803E-2",129 nM
same,potency estimated from few doses,PRKD3,906 nM
